Counter-ions that a name gives are not always drawn.
Key:
Assay in all cases: Euclidean distance of Cell Painting phenotypic profile (signed KS, 77 features) to DMSO centroid (dimensionless distance); 5 or 10 uM (library dependent); higher = stronger phenotypic change vs DMSO (phenoactivity)
Conditions in all cases: 48 h
786-O = tested on: 786-O
Outline: (§1)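 Library compounds were applied at 10 or 5 uM, depending on the library, with 0.1% DMSO final, for 48 h to five cancer lines and a healthy fibroblast line. After staining, cells were imaged confocally at 20X across 9 fields per well, and Harmony extracted 77 features, each scored as a signed Kolmogorov-Smirnov statistic against vehicle wells on the same plate. Phenoactivity is the Euclidean distance between each profile and the median vehicle profile, with profiles first plate-position corrected, correlation-weighted and averaged over replicates at the top dose.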

A549 = tested on: A549
Outline: as §1

DU145 = tested on: DU145
Outline: as §1

FB = tested on: FB
Outline: as §1

HEPG2 = tested on: HEPG2
Outline: as §1

OVCAR4 = tested on: OVCAR4
Outline: as §1

Compound	Euclidean distance (786-O)	Euclidean distance (A549)	Euclidean distance (DU145)	Euclidean distance (FB)	Euclidean distance (HEPG2)	Euclidean distance (OVCAR4)
NCc1ccc(S(N)(=O)=O)cc1 [Mafenide hydrochloride]	1.35	0.84	0.784	0.654	0.629	1.46
CCN1CC(CCN2CCOCC2)C(c2ccccc2)(c2ccccc2)C1=O (stereo not drawn) [Doxapram HCl]	0.672	0.512	0.481	0.699	0.498	0.962
O=C(Nc1ccccc1)N1CCN(c2nc(-c3ccccc3)ns2)CC1	0.718	0.932	0.9	1.03	1.34	1.08
COc1cc2c(cc1OC)-c1cc3ccc(OC)c(OC)c3c[n+]1CC2 [Palmatine]	0.525	0.996	0.565	0.73	1.18	0.631
Nc1ccc(S(=O)(=O)Nc2ccnn2-c2ccccc2)cc1 [Sulfaphenazole]	0.816	0.571	1.03	0.58	0.469	1.26
COC(=O)N[C@H](C(=O)N1CC2(CC2)C[C@H]1c1nc(-c2ccc3c(c2)C(F)(F)c2cc(-c4ccc5[nH]c([C@@H]6[C@H]7CC[C@H](C7)N6C(=O)[C@@H](NC(=O)OC)C(C)C)nc5c4)ccc2-3)c[nH]1)C(C)C [Ledipasvir (GS5885)]	1.65	1.83	1.33	1.94	1.09	1.18
N#CC[C@H](C1CCCC1)n1cc(-c2ncnc3[nH]ccc23)cn1 [Ruxolitinib Phosphate]	1.96	1.67	1.41	1.39	1.1	1.26
CN(C)[C@@H]1C(O)=C(C(N)=O)C(=O)[C@@]2(O)C(O)=C3C(=O)c4c(O)ccc(Cl)c4[C@@H](O)[C@H]3C[C@@H]12 [Demeclocycline HCl]	0.985	0.836	0.951	1.05	0.887	1.53
COc1ccc2cc(CCC(C)=O)ccc2c1 [Nabumetone]	0.791	1.11	0.872	0.947	0.532	1.55
COc1cc(NC(=O)c2ccc(-c3ccc(Cl)cc3)o2)cc(OC)c1	0.91	1.46	1.23	0.788	1.04	1.48
COc1ccc(CCC(=O)Nc2nc3ccc(Cl)cc3s2)cc1OC	1.29	1.76	1.19	0.998	1.39	1.52
COC(=O)[C@H](c1ccccc1Cl)N1CCc2sccc2C1 [Clopidogrel]	2.53	2.3	2.44	2.99	1.3	2.4
O=C(NCc1cccc(O)c1)Nc1nc(-c2ccncc2)cs1	1.82	1.54	3.26	3.61	1.47	1.88
CC(C)[C@H]1C(=O)N[C@@H](CCCNC(=N)N)C(=O)NCC(=O)N[C@@H](CC(=O)O)C(=O)N[C@H](Cc2ccccc2)C(=O)N1C [Cilengitide]	2.25	1.28	0.875	1.15	4.37	2.86
CC#CC(=O)N1CC[C@@H](n2c(=O)n(-c3ccc(Oc4ccccc4)cc3)c3c(N)ncnc32)C1 [ONO-4059 (GS-4059) hydrochloride]	1.09	0.871	1.8	1.99	0.863	0.627
Cc1cc(=O)oc2cc(O)ccc12 [4-Methylumbelliferone (4-MU)]	0.739	0.856	0.979	0.746	0.603	0.95
CCC(=O)O[C@H]1[C@H](O[C@@H]2[C@@H](C)[C@H](O[C@H]3C[C@@](C)(OC)[C@@H](O)[C@H](C)O3)[C@@H](C)C(=O)O[C@H](CC)[C@@](C)(O)[C@H](O)[C@@H](C)C(=O)[C@H](C)C[C@@]2(C)O)O[C@H](C)C[C@@H]1N(C)C [Erythromycin estolate]	0.939	1.04	1.77	1.82	0.988	1.19
CN(C)C(=O)[C@H](O)[C@H](Cc1ccccc1)NC(=O)c1cc2cc(Cl)ccc2[nH]1	0.476	0.757	0.712	1.01	1.05	0.908
Cc1c(Nc2ncccc2C(=O)O)cccc1C(F)(F)F [Flunixin Meglumin]	1.03	0.853	0.874	0.516	1.42	1.88

Compound	Euclidean distance (786-O)	Euclidean distance (A549)	Euclidean distance (DU145)	Euclidean distance (FB)	Euclidean distance (HEPG2)	Euclidean distance (OVCAR4)
CCOC(=O)C1=C[C@@H](OC(CC)CC)[C@H](NC(C)=O)[C@@H](N)C1 [Oseltamivir phosphate]	0.628	0.678	0.967	1.19	0.883	1.1
CN(C[C@@H]1COCCO1)S(=O)(=O)Nc1ccc2ccc3ncc(-c4cnn(C)c4)cc3c(=O)c2c1	1	0.895	1.01	3.07	0.888	1
C[C@]12CC[C@@H]3c4ccc(O)cc4CC[C@H]3[C@@H]1CC[C@@H]2O [Estradiol]	1.17	0.515	2.36	1.1	0.515	1.04
CC(C)(C)[C@H]1CC[C@H](CC2=C(O)C(=O)c3ccccc3C2=O)CC1 [Buparvaquone]	1.16	1.1	1.17	0.844	0.483	1.44
O=C1c2c(O)ccc(O)c2C(=O)c2c(NCCNCCO)ccc(NCCNCCO)c21 [Mitoxantrone HCl]	4.89	4.24	3.24	4.31	4.05	6.27
CC[C@@H](C)Nc1cc(C(=O)N[C@H]2C[C@H]3CC[C@@H](C2)N3c2ccc(C(=O)C3CC3)cn2)c(C)cc1C(N)=O	3.1	3.1	3.17	3.15	4.37	3.3
C[C@H]1CN(C[C@H](Cc2ccccc2)C(=O)NCC(=O)O)CC[C@@]1(C)c1cccc(O)c1 [Alvimopan dihydrate]	0.875	0.429	1.89	0.594	0.342	0.96
Nc1nc2n[nH]nc2c(=O)[nH]1 [Azaguanine-8]	1.55	0.834	0.699	1.27	1.17	0.737
COCCNCc1ccc(-c2cc3nccc(Oc4ccc(NC(=O)C5(C(=O)Nc6ccc(F)cc6)CC5)cc4F)c3s2)nc1 [Sitravatinib (MGCD516)]	5.08	4.94	5.04	5.24	4.74	4.64
COc1cc(N2CCN(C)CC2)ccc1Nc1nccc(-c2cn(C)c3cnccc23)n1	2.55	1.56	1.34	2.68	1.53	2.69
N[C@H](CO)C(=O)O [(R)-Serine]	1.31	1.48	0.909	0.797	0.786	1.43
CO[C@H]1C[C@H](O[C@@H]2/C(C)=C/C[C@@H]3C[C@@H](C[C@]4(CC[C@H](C)[C@@H](C5CCCCC5)O4)O3)OC(=O)[C@@H]3C=C(C)/C(=N/O)[C@H]4OC/C(=C\C=C\[C@@H]2C)[C@]43O)O[C@@H](C)[C@@H]1O [Selamectin]	1.94	3.16	6.67	1.24	0.681	1.04
COC1=C(OC)C(=O)C(CCCCCCCCCCO)=C(C)C1=O [Idebenone]	1.45	0.641	0.677	1.22	1.05	0.744
CC1(C)CCC(C)(C)c2cc(NC(=O)c3ccc(C(=O)O)cc3)ccc21 [Tamibarotene]	1.13	1.55	1.77	3	0.884	1.24
O=C(/C=C/c1ccc(O)cc1)c1ccc(O)cc1O [Isoliquiritigenin]	0.936	1.2	1.16	0.82	0.786	0.885
CNC(=C[N+](=O)[O-])NCCSCc1ccc(CN(C)C)o1 [Ranitidine]	0.881	0.596	0.696	0.903	1.02	0.83
CNC1CCCN(c2c(F)cc3c(=O)c(C(=O)O)cn(C4CC4)c3c2OC)C1 (stereo not drawn) [Balofloxacin Dihydrate]	0.976	0.602	0.831	1.09	1.13	1.02
C[C@@H]1COC(Nc2ccc3ncnc(Nc4ccc(OCc5nccs5)c(Cl)c4)c3c2)=N1 [Varlitinib]	1.45	1.22	1.15	1.15	2.16	1.56
S=c1nc[nH]c2nc[nH]c12 [6-Mercaptopurine (6-MP) Monohydrate]	1.29	0.49	0.673	0.989	1.81	0.591

Source: the supplement of paper PMC10127200
